# Experimental data taken from article PMC5540273 (PLoS ONE, 2017).
# Where two headings read alike, the source gives them in different places.
# Tests used:
# CDKL5 = settings: concentration: 1 μM, replicates: in singlicate; n = 1
# CHEK1 = settings: concentration: 1 μM, replicates: in singlicate; n = 1
# CHEK2 = settings: concentration: 1 μM, replicates: in singlicate; n = 1
# CIT = settings: concentration: 1 μM, replicates: in singlicate; n = 1
# CLK1 = settings: concentration: 1 μM, replicates: in singlicate; n = 1
# CLK2 = settings: concentration: 1 μM, replicates: in singlicate; n = 1
# CLK3 = settings: concentration: 1 μM, replicates: in singlicate; n = 1
# CLK4 = settings: concentration: 1 μM, replicates: in singlicate; n = 1
# CSF1R-autoinhibited = settings: concentration: 1 μM, replicates: in singlicate; n = 1
# CSF1R = settings: concentration: 1 μM, replicates: in singlicate; n = 1
# CSK = settings: concentration: 1 μM, replicates: in singlicate; n = 1
# CSNK1A1L = settings: concentration: 1 μM, replicates: in singlicate; n = 1
# CSNK1A1 = settings: concentration: 1 μM, replicates: in singlicate; n = 1
# CSNK1D = settings: concentration: 1 μM, replicates: in singlicate; n = 1
# CSNK1E = settings: concentration: 1 μM, replicates: in singlicate; n = 1
# CSNK1G1 = settings: concentration: 1 μM, replicates: in singlicate; n = 1
# CSNK1G2 = settings: concentration: 1 μM, replicates: in singlicate; n = 1
# CSNK1G3 = settings: concentration: 1 μM, replicates: in singlicate; n = 1
# CSNK2A1 = settings: n = 1
# CSNK2A2 = settings: n = 1
# [1] = concentration: 1 μM, replicates: in singlicate
# 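Note: KINOMEscan kinase panel screen.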
smiles,measurement,setting,value
CNCc1ccc2nc(NC(=O)c3ccc(C(C)(C)C)cc3)cn2c1,%Inh,CDKL5,23%
same,%Inh,CHEK1,5%
same,%Inh,CHEK2,0%
same,%Inh,CIT,0%
same,%Inh,CLK1,87%
same,%Inh,CLK2,22%
same,%Inh,CLK3,0%
same,%Inh,CLK4,3%
same,%Inh,CSF1R-autoinhibited,2%
same,%Inh,CSF1R,42%
same,%Inh,CSK,0%
same,%Inh,CSNK1A1L,0%
same,%Inh,CSNK1A1,2%
same,%Inh,CSNK1D,11%
same,%Inh,CSNK1E,3%
same,%Inh,CSNK1G1,9%
same,%Inh,CSNK1G2,0%
same,%Inh,CSNK1G3,87%
same,%Inh,CSNK2A1; [1],42%
same,%Inh,CSNK2A2; [1],4%
COC(=O)C(NC(=O)NC1CCN(c2ccnc(Nc3ccc(F)cc3)n2)C1)c1ccccc1 (stereo not shown) [GSK1379712],%Inh,CDKL5,3%
same,%Inh,CHEK1,3%
same,%Inh,CHEK2,37%
same,%Inh,CIT,0%
same,%Inh,CLK1,9%
same,%Inh,CLK2,0%
same,%Inh,CLK3,0%
same,%Inh,CLK4,0%
same,%Inh,CSF1R-autoinhibited,34%
same,%Inh,CSF1R,5%
same,%Inh,CSK,0%
same,%Inh,CSNK1A1L,3%
same,%Inh,CSNK1A1,0%
same,%Inh,CSNK1D,92%
same,%Inh,CSNK1E,19%
same,%Inh,CSNK1G1,5%
same,%Inh,CSNK1G2,1%
same,%Inh,CSNK1G3,25%
same,%Inh,CSNK2A1; [1],3%
same,%Inh,CSNK2A2; [1],0%
CCn1c(-c2c(N)noc2C)nc2cnccc21 [SB-737856],%Inh,CDKL5,0%
same,%Inh,CHEK1,0%
same,%Inh,CHEK2,0%
same,%Inh,CIT,22%
same,%Inh,CLK1,26%
same,%Inh,CLK2,0%
same,%Inh,CLK3,0%
same,%Inh,CLK4,13%
same,%Inh,CSF1R-autoinhibited,0%
same,%Inh,CSF1R,14%
same,%Inh,CSK,0%
same,%Inh,CSNK1A1L,18%
same,%Inh,CSNK1A1,0%
same,%Inh,CSNK1D,13%
same,%Inh,CSNK1E,11%
same,%Inh,CSNK1G1,8%
same,%Inh,CSNK1G2,0%
same,%Inh,CSNK1G3,9%
same,%Inh,CSNK2A1; [1],0%
same,%Inh,CSNK2A2; [1],0%
Cc1c(Cn2c(C)c(C)n3c(=O)cc(N4CCOCC4)nc23)cccc1C(F)(F)F [GSK2328680],%Inh,CDKL5,0%
same,%Inh,CHEK1,0%
same,%Inh,CHEK2,8%
same,%Inh,CIT,19%
same,%Inh,CLK1,22%
same,%Inh,CLK2,0%
same,%Inh,CLK3,6%
same,%Inh,CLK4,21%
same,%Inh,CSF1R-autoinhibited,14%
same,%Inh,CSF1R,0%
same,%Inh,CSK,0%
same,%Inh,CSNK1A1L,10%
same,%Inh,CSNK1A1,0%
same,%Inh,CSNK1D,24%
same,%Inh,CSNK1E,20%
same,%Inh,CSNK1G1,0%
same,%Inh,CSNK1G2,0%
same,%Inh,CSNK1G3,21%
same,%Inh,CSNK2A1; [1],2%
same,%Inh,CSNK2A2; [1],5%
COc1cccc(CNC(=O)NC2CCN(c3ccnc(Nc4ccc(F)cc4)n3)C2)c1 (stereo not shown) [GSK1379723],%Inh,CDKL5,6%
same,%Inh,CHEK1,5%
same,%Inh,CHEK2,0%
same,%Inh,CIT,19%
same,%Inh,CLK1,19%
same,%Inh,CLK2,0%
same,%Inh,CLK3,0%
same,%Inh,CLK4,8%
same,%Inh,CSF1R-autoinhibited,10%
same,%Inh,CSF1R,2%
same,%Inh,CSK,0%
same,%Inh,CSNK1A1L,21%
same,%Inh,CSNK1A1,19%
same,%Inh,CSNK1D,4%
same,%Inh,CSNK1E,11%
same,%Inh,CSNK1G1,0%
same,%Inh,CSNK1G2,0%
same,%Inh,CSNK1G3,16%
same,%Inh,CSNK2A1; [1],0%
same,%Inh,CSNK2A2; [1],2%
CS(=O)(=O)Cc1ccc(Nc2nccc(-c3c(-c4cccc(NC(=O)C5CCCCC5)c4)nn4ncccc34)n2)cc1 [GSK350559],%Inh,CDKL5,33%
same,%Inh,CHEK1,12%
same,%Inh,CHEK2,0%
same,%Inh,CIT,10%
same,%Inh,CLK1,10%
same,%Inh,CLK2,10%
same,%Inh,CLK3,24%
same,%Inh,CLK4,0%
same,%Inh,CSF1R-autoinhibited,35%
same,%Inh,CSF1R,79%
same,%Inh,CSK,10%
same,%Inh,CSNK1A1L,0%
same,%Inh,CSNK1A1,7%
same,%Inh,CSNK1D,0%
same,%Inh,CSNK1E,20%
same,%Inh,CSNK1G1,2%
same,%Inh,CSNK1G2,5%
same,%Inh,CSNK1G3,4%
same,%Inh,CSNK2A1; 1 µM,17%
same,%Inh,CSNK2A2; 1 µM,1%
CCn1c(-c2ccccc2)nc2cnccc21 [SB-733416],%Inh,CDKL5,4%
same,%Inh,CHEK1,29%
same,%Inh,CHEK2,0%
same,%Inh,CIT,23%
same,%Inh,CLK1,17%
same,%Inh,CLK2,0%
same,%Inh,CLK3,0%
same,%Inh,CLK4,3%
same,%Inh,CSF1R-autoinhibited,0%
same,%Inh,CSF1R,13%
same,%Inh,CSK,0%
same,%Inh,CSNK1A1L,11%
same,%Inh,CSNK1A1,0%
same,%Inh,CSNK1D,2%
same,%Inh,CSNK1E,24%
same,%Inh,CSNK1G1,0%
same,%Inh,CSNK1G2,0%
same,%Inh,CSNK1G3,11%
same,%Inh,CSNK2A1; [1],0%
same,%Inh,CSNK2A2; [1],1%
CC(=O)c1c(C)c2cnc(Nc3ccc(N4CCNCC4)cn3)nc2n(C2CCCC2)c1=O,%Inh,CDKL5,0%
same,%Inh,CHEK1,0%
same,%Inh,CHEK2,16%
same,%Inh,CIT,3%
same,%Inh,CLK1,23%
same,%Inh,CLK2,0%
same,%Inh,CLK3,100%
same,%Inh,CLK4,13%
same,%Inh,CSF1R-autoinhibited,7%
same,%Inh,CSF1R,7%
same,%Inh,CSK,0%
same,%Inh,CSNK1A1L,0%
same,%Inh,CSNK1A1,24%
same,%Inh,CSNK1D,8%
same,%Inh,CSNK1E,99.9%
same,%Inh,CSNK1G1,0%
same,%Inh,CSNK1G2,0%
same,%Inh,CSNK1G3,0%
same,%Inh,CSNK2A1; [1],0%
same,%Inh,CSNK2A2; [1],13%
Nc1ncnc2occ(-c3ccc4c(c3)CCN4C(=O)Cc3cc(F)ccc3F)c12 [GSK2645446],%Inh,CDKL5,0%
same,%Inh,CHEK1,0%
same,%Inh,CHEK2,21%
same,%Inh,CIT,0%
same,%Inh,CLK1,27%
same,%Inh,CLK2,0%
same,%Inh,CLK3,0%
same,%Inh,CLK4,0%
same,%Inh,CSF1R-autoinhibited,0%
same,%Inh,CSF1R,17%
same,%Inh,CSK,0%
same,%Inh,CSNK1A1L,1%
same,%Inh,CSNK1A1,1%
same,%Inh,CSNK1D,0%
same,%Inh,CSNK1E,30%
same,%Inh,CSNK1G1,4%
same,%Inh,CSNK1G2,0%
same,%Inh,CSNK1G3,38%
same,%Inh,CSNK2A1; [1],0%
same,%Inh,CSNK2A2; [1],11%
O=C(Nc1n[nH]c2nc(-c3cccs3)c(Br)cc12)C1CC1 [SB-735297],%Inh,CDKL5,0%
same,%Inh,CHEK1,0%
same,%Inh,CHEK2,0%
same,%Inh,CIT,0%
same,%Inh,CLK1,11%
same,%Inh,CLK2,0%
same,%Inh,CLK3,0%
same,%Inh,CLK4,0%
same,%Inh,CSF1R-autoinhibited,0%
same,%Inh,CSF1R,0%
same,%Inh,CSK,12%
same,%Inh,CSNK1A1L,6%
same,%Inh,CSNK1A1,0%
same,%Inh,CSNK1D,0%
same,%Inh,CSNK1E,0%
same,%Inh,CSNK1G1,0%
same,%Inh,CSNK1G2,0%
same,%Inh,CSNK1G3,17%
same,%Inh,CSNK2A1; [1],26%
same,%Inh,CSNK2A2; [1],51%
Cc1ccccc1-c1cc(-c2c[nH]nc2-c2ccccn2)ccn1 [GW680061],%Inh,CDKL5,0%
same,%Inh,CHEK1,85%
same,%Inh,CHEK2,4%
same,%Inh,CIT,24%
same,%Inh,CLK1,15%
same,%Inh,CLK2,0%
same,%Inh,CLK3,0%
same,%Inh,CLK4,15%
same,%Inh,CSF1R-autoinhibited,10%
same,%Inh,CSF1R,3%
same,%Inh,CSK,0%
same,%Inh,CSNK1A1L,7%
same,%Inh,CSNK1A1,12%
same,%Inh,CSNK1D,24%
same,%Inh,CSNK1E,16%
same,%Inh,CSNK1G1,2%
same,%Inh,CSNK1G2,0%
same,%Inh,CSNK1G3,1%
same,%Inh,CSNK2A1; [1],13%
same,%Inh,CSNK2A2; [1],0%
